Sampled rows, rich in hits. Any-hit rate of the full collection: about 4%.
Mdm2-MdmX inh: inhibitors of human Mdm2-MdmX association, primary screen, cell-based, luminescence, split luciferase, SaOS-2, uHTS. Protein Mdm4 (Homo sapiens) + E3 ubiquitin-protein ligase Mdm2 (Homo sapiens), …. SaOS-2 split-luciferase Mdm2/MdmX complementation. inhibition, % at 8 µM. 330,000 compounds, 3% hits. AID 485346, 2010;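 active = inhibition of at least 50% at 8 µM in the primary screen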
Target sequence (O15151 whole entry, looked up): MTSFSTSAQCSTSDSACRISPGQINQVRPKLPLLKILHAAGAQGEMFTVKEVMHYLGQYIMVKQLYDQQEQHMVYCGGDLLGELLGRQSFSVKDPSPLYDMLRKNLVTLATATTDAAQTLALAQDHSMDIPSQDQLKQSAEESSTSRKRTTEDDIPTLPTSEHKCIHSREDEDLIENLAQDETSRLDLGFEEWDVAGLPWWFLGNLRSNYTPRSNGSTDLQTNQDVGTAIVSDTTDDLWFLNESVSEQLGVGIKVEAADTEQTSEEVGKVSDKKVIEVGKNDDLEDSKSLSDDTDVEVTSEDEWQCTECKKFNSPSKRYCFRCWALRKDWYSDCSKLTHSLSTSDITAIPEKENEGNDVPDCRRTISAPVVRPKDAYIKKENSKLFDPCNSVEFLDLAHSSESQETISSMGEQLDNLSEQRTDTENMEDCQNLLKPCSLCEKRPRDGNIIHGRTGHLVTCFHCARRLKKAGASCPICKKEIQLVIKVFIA
Target sequence (Q00987 whole entry, looked up): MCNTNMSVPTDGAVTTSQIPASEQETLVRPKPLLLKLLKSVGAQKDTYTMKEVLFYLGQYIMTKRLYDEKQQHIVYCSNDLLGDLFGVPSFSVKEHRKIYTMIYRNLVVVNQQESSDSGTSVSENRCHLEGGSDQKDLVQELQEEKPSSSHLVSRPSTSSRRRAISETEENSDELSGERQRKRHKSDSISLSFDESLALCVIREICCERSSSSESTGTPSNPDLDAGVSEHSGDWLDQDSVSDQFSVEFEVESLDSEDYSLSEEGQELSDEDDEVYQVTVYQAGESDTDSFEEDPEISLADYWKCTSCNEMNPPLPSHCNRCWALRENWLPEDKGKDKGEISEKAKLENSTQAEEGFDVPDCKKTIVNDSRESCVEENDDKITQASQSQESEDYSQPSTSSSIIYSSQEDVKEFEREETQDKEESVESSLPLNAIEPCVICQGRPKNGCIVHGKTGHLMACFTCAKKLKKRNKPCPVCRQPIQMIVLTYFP
Gli-Sufu antag: Gli-Sufu pathway antagonists, primary screen, luciferase luminescence, Sufu-KO-LIGHT cells, uHTS. Sufu-KO-LIGHT fibroblasts, Gli luciferase reporter luminescence. inhibition, % at 5 µM. 340,000 compounds, 0.74% hits. AID 588413, 2011;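 active = inhibition above about 55%, limit read from the data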
Jurkat NFkB inh: inhibitors of induced NF-kB luciferase reporter, primary screen, TCR NF-kB activation inhibitor project, cell-based, luminescence, uHTS; 330,000 compounds, 0.53% hits; Jurkat, PMA/ionomycin-induced NF-kB luciferase reporter; AID 435003, 2010; inhibition, % at 4 µM; in the data active = inhibition above about 50%
697 NFkB inh: inhibitors of PMA/ionomycin-induced NF-kB reporter, 697 cells, primary screen, B-cell NF-kB inhibitor project, cell-based, luminescence, uHTS; 697 B-cell NF-kB luciferase reporter, 16 h; inhibition, % at 4 µM; 330,000 compounds, 0.33% hits; AID 435022, 2010; in the data active = inhibition above about 35%
Beta cell apopt: inhibitors of cytokine-induced beta cell apoptosis, primary screen, luminescence; INS-1E cytokine-induced death, ATP luminescence, 48 h; percent of positive-control rescue, neutral wells zero; protection from apoptosis, % (test concentration not listed); 300,000 compounds, 0.8% hits; AID 435005, 2010;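 active = Every replicate reaches about 75%, or at least half do and their mean reaches it too, limit read from the data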;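 also: higher means more ATP so stronger rescue from cytokine killing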
Jurkat NFkB conf: PMA/ionomycin-induced NF-kB reporter inhibitors, Jurkat retest, confirmation, T-cell NF-kB inhibitor project, cell-based, luminescence, single concentration. shares compounds with Jurkat NFkB inh. Jurkat NF-kB luciferase, 16 h. inhibition, % at 4 µM. 2,700 compounds, 27% hits. AID 435020, 2010;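 active = inhibition reaching about 45% at 4 µM in either replicate, limit read from the data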
697 NFkB conf: PMA/ionomycin-induced NF-kB reporter inhibitors, 697 retest, confirmation, B-cell NF-kB inhibitor project, cell-based, luminescence, single concentration; 2,000 compounds, 35% hits; 697 B-cell NF-kB luciferase, 16 h; inhibition, % at 4 µM; shares compounds with 697 NFkB inh; AID 449746, 2010; in the data active = inhibition mostly above about 28%, no sharp cut-off; inactive = mostly below about 22%
Mdm2-MdmX conf: Mdm2-MdmX complex disruptors, retested hits, confirmation, luminescence, single concentration; shares compounds with Mdm2-MdmX inh; Mdm2-MdmX binding, luminescent assay; inhibition, % at 8 µM; 10,000 compounds, 55% hits; in the data active = inhibition above about 40%
Full FLuc ctr: full-length luciferase signal inhibition, confirmation, counter-screen for Mdm2/MdmX interaction inhibitor project, cell-based, single concentration, SaOS-2. shares compounds with Mdm2-MdmX inh. SaOS-2 full-length luciferase counterscreen, luminescence. inhibition, % at 8 µM. 6,200 compounds, 77% hits. AID 504607, 2011;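 active = mean inhibition at 8 µM reaching about 37%, which flags the compound as non-specific, limit read from the data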;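 also: p53-null SaOS-2 cells with luciferase driven by a doxycycline-inducible promoter; compound on cells about two nights before reading with doxycycline added after day one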
Of the large screens only hits and unclear results are named; the others gave an inactive call (follow-up assays come after a bar, where shown).

O=C(O)CC(NCc1ccco1)C(=O)Nc1cccc(O)c1 (configuration not stated)	none
Clc1ccc(OCCN2CCN(c3ncnc4sccc34)CC2)cc1	Gli-Sufu antag 81.3, Jurkat NFkB inh 66.8, 697 NFkB inh 100.4, Beta cell apopt 106.0 | Jurkat NFkB conf 75.7 | 697 NFkB conf 96.3
Cc1ccnc2c1ccc1cccnc12	Mdm2-MdmX inh 83.5, Gli-Sufu antag 92.3, Jurkat NFkB inh 69.3 (no result: Beta cell apopt) | Jurkat NFkB conf 63.8 | Mdm2-MdmX conf 86.5 | Full FLuc ctr inactive
CCN(CC)c1ccc(-c2nn3c(-c4ccccc4OC)nnc3s2)cc1	Mdm2-MdmX inh 76.3, Jurkat NFkB inh 78.9 | Jurkat NFkB conf 63.8 | Mdm2-MdmX conf 65.2 | Full FLuc ctr 73.0
O=C(NCc1cccs1)C1CCCN1C(=O)Nc1ccccc1Cl (configuration not stated)	none
COc1cccc(NC(=O)Nc2nc(-c3ccc(OC)c(OC)c3)cs2)c1	Mdm2-MdmX inh 95.6, Jurkat NFkB inh 89.5, 697 NFkB inh 56.4 | Jurkat NFkB conf inactive | 697 NFkB conf inactive | Mdm2-MdmX conf 98.5 | Full FLuc ctr 52.1
COC(=O)c1[nH]c(C)c(/C(O)=C2\C(=O)C(=O)N(CCN3CCOCC3)C2c2cccs2)c1C (configuration not stated)	none
COc1ccc(NC(=S)NCCN2CCC(C)CC2)cc1Cl	none
O=C(NC1CCCCC1)c1ccc(-c2ccccc2F)o1	none | Jurkat NFkB conf inactive
C/C(=N\NC(=O)c1c(Cl)c(C)nn1C)c1ccc(NC(=O)C2CCC2)cc1	Mdm2-MdmX inh 56.0, Jurkat NFkB inh 61.8 | Jurkat NFkB conf inactive | Mdm2-MdmX conf 75.1 | Full FLuc ctr 66.9
O=C(Nc1cccc(C(=O)O)c1)Nc1ccc2c(c1)OCO2	Mdm2-MdmX inh 53.8, Jurkat NFkB inh 87.9, 697 NFkB inh 70.5 | Jurkat NFkB conf 68.9 | 697 NFkB conf 69.3 | Mdm2-MdmX conf 62.8 | Full FLuc ctr 49.8
CCOC(=O)c1cn[nH]c1NC(=S)Nc1ccc(OC)cc1	none (no result: Beta cell apopt) | 697 NFkB conf inactive
CCn1cc(C(=O)NC2CCCc3c2cnn3-c2cccc(C)c2C)cn1 (configuration not stated)	Mdm2-MdmX inh 84.0, Jurkat NFkB inh 73.8 (no result: Gli-Sufu antag, Beta cell apopt) | Jurkat NFkB conf 66.2 | Mdm2-MdmX conf 92.5 | Full FLuc ctr 36.8
COC(=O)c1sc(Nc2ccccc2)nc1C	none
CCOc1ccc(C)cc1S(=O)(=O)n1cnc2ccccc21	Mdm2-MdmX inh 51.6, Jurkat NFkB inh 53.6 (no result: Beta cell apopt) | Jurkat NFkB conf inactive | Mdm2-MdmX conf 60.7 | Full FLuc ctr 44.7
O=C(Nc1ccc(Cl)c(Cl)c1)c1ccccc1	none | Jurkat NFkB conf inactive
COc1cccc(NC(=O)C(=S)NC2CCCCC2)c1	none | Jurkat NFkB conf inactive
CCOC(=O)c1sc(NC(=O)c2cccs2)cc1C	none | Jurkat NFkB conf inactive
CCN(CC)S(=O)(=O)c1cccc(NC(=O)c2ccc(Sc3nncn3C)c([N+](=O)[O-])c2)c1	697 NFkB inh 37 | 697 NFkB conf inactive
O=S(=O)(c1ccc(Cl)cc1)c1snnc1-c1ccccc1	Mdm2-MdmX inh 98.3, Jurkat NFkB inh 52.8 | Jurkat NFkB conf inactive | Mdm2-MdmX conf 79.5 | Full FLuc ctr 55.9
O=C(Nc1ncccc1O)c1ccc2c(c1)OCCO2	none (no result: Beta cell apopt) | 697 NFkB conf inactive
CC(C)Cc1nnc(NC(=O)c2ccc3c(c2)OCCO3)s1	none | 697 NFkB conf inactive
CCOc1ccc(N/C(N)=N/c2nc(CSc3nnc(C)s3)cc(=O)[nH]2)cc1	Mdm2-MdmX inh 66.6, Jurkat NFkB inh 74.0 | Jurkat NFkB conf 50.2 | Mdm2-MdmX conf 56.1 | Full FLuc ctr 80.6
CC(C)Cn1c(=O)c2ccccc2n2c(CCC(=O)NC3CCN(Cc4ccccc4)CC3)nnc12	none
O=C(Nc1ccc(N2CCCCCC2)cc1)c1ccc[nH]1	none | Jurkat NFkB conf inactive
O=C(/C=C\c1ccco1)Nc1cc([N+](=O)[O-])ccc1F	Mdm2-MdmX inh 59.1, Jurkat NFkB inh 67.9 | Jurkat NFkB conf inactive | Mdm2-MdmX conf 57.9 | Full FLuc ctr 123.5
O=S(=O)(c1cnc(Cl)c(Cl)c1)N1CCCc2ccccc21	697 NFkB inh 43 | 697 NFkB conf 37
COc1ccc(NC(=O)CCN(c2ccc(OC)cc2)S(=O)(=O)c2ccc(C)c(C)c2)cc1	none (no result: Mdm2-MdmX inh, Jurkat NFkB inh, 697 NFkB inh, Beta cell apopt)
CCOC(=O)C(NC(=O)c1cccnc1)(Nc1cccc(C)n1)C(F)(F)F (configuration not stated)	none
O=C(Nc1ccc(-c2nc3ccc(NC(=O)c4cccs4)cc3[nH]2)cc1)c1cccs1	Mdm2-MdmX inh 94.5, Jurkat NFkB inh 91.0 | Jurkat NFkB conf inactive | Mdm2-MdmX conf 47.0 | Full FLuc ctr inactive
NC(N)=N/N=C/c1ccc(OCc2ccccc2Cl)cc1	Mdm2-MdmX inh 98.3, Jurkat NFkB inh 63.3 | Jurkat NFkB conf inactive | Mdm2-MdmX conf 67.5 | Full FLuc ctr inactive
COc1ccc(-c2noc(=O)n2Cc2ccc(C#N)cc2)cc1	none
O=C(O)C(O)(c1ccccc1)C(O)c1ccccc1 (configuration not stated)	none (no result: Beta cell apopt)
Cc1ccc(NC(=O)Nc2ccnc(-c3cccnc3)n2)cc1	Mdm2-MdmX inh 76.1, Jurkat NFkB inh 62.4 | Jurkat NFkB conf 46.8 | Mdm2-MdmX conf 71.2 | Full FLuc ctr 67.8
Fc1cccc(-c2cc3nc4c(c(NCc5ccco5)n3n2)CCCC4)c1	none | Jurkat NFkB conf inactive | 697 NFkB conf inactive
Cc1ccc(/C=C2\SC(=S)N(CCCC(=O)Nc3cc(C)on3)C2=O)cc1	697 NFkB inh 53 | 697 NFkB conf 59

Screening results deposited in PubChem by several laboratories.
